Sampled rows, rich in hits. Any-hit rate of the full collection: about 8%.
KB-V1 MDR tox: kills drug-selected multidrug resistant KB-V1 cells. KB-V1 MDR cells viability, CellTiter-Glo, 72 h. Potency, µM (doses to about 46.1 µM), most hits filed as cytotoxic. 3.4% of 400,000 active. AID 1347076; note: % is set by controls: 0 for no effect and ±100 for the full control effect; nearly all actives have a fitted effect of over 60% in size
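Cells of the MDR subline KB-V1 are plated, dosed with compound at multiple concentrations, and incubated 72 h at 37 degrees C; CellTiter-Glo is then added and luminescence read after 10 min.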
SW480 rereplic: induces DNA re-replication in SW480 colon adenocarcinoma cells | SW480 DNA re-replication, Hoechst DNA content imaging, 48 h | Potency, µM (highest dose often 46.1 µM), inactives show at the highest dose re-replication activation, most hits filed as activators | 1.8% of 340,000 active; note: % of control where 0% means no effect; nearly all actives have a fitted effect of over 55% in size
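SW480 cells exposed to compounds for 48 hr at 37 C, 5% CO2, then Hoechst-stained 40 min. Nuclear DNA content imaged by fluorescence scanning (405 nm excitation, 500-530 nm emission); re-replication scored as increased high-intensity nuclei.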
KB-3-1 tox: kills parental KB-3-1 adenocarcinoma cells; KB-3-1 viability, CellTiter-Glo ATP luminescence, 72 h; Potency, µM (series often up to 46.1 µM), usual class: cytotoxic; 1.4% of 400,000 active; note: % is set by controls: 0 for no effect and ±100 for the full control effect; nearly all actives have a fitted effect of over 60% in size
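Multi-concentration cytotoxicity screen in KB-3-1 cells grown in DMEM lacking phenol red with 10% FBS. After 72 h at 37 °C with compound, ATP-dependent luminescence was recorded.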
MCF10A rereplic: DNA re-replication induction in MCF 10a cells; MCF 10A DNA re-replication, Hoechst nuclear intensity, 48 h; Potency, µM (doses to about 46.1 µM), inactives show at the highest dose activity, positive = re-replication, hits mostly activators; 2.9% of 350,000 active; AID 624296; note: % of control where 0% means no effect; nearly all actives have a fitted effect of over 50% in size
HT1080NT lethal: kills 2HG-producing HT-1080-NT fibrosarcoma cells. HT-1080-NT fibrosarcoma viability, CellTiter-Glo ATP luminescence, 48 h. Potency, µM (titrated, usually from 46.1 µM), without a hit: at the top dose activity, negative = less viability, actives largely listed as cytotoxic. 1.6% of 360,000 active;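 note: NT is the 2HG producing partner of a matched IDH1 knockdown line; 0% = DMSO-treated cells and -100% = media-only wells without cells; nearly all actives have a fitted effect of over 55% in size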
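Viability by CellTiter-Glo luminescence after 48 h compound exposure at 37C of HT-1080-NT cells (750/well, RPMI, 5% FBS). % activity scaled between DMSO wells and medium-only wells, then curve-fitted and categorized by curve class.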
HT1080 IDH1KD tx: kills HT-1080 cells with IDH1 knockdown; HT-1080 IDH1 knockdown viability, ATP luminescence, 48 h; Potency, µM (top dose mostly 46.1 µM), for inactives: at the highest dose activity, negative = toxicity, usual class: cytotoxic; 2% of 360,000 active; AID 686971;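 note: 0% = DMSO wells and -100% = cell-free medium wells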
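Luminescent ATP read-out (CellTiter-Glo, 10 min at room temperature) after 48 h compound exposure at 37 °C gave viability of IDH1-knockdown HT-1080 cells. Activity was normalised to DMSO and cell-free wells, then fitted as concentration-response curves.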
* marks the source's active call; other numbers are inactive results; i = inactive; ? = inconclusive; . = no result shown. Calls come from the whole dose curve; as a rule, active = well fitted curve in the direction sought with a large enough effect; inconclusive = small, poorly fitted or top-dose-only effect, or another doubt; inactive = no such curve, though single readings can be large; an effect the other way counts as inactive or inconclusive. Potency is the fitted concentration of half-maximal effect.

SMILES | KB-V1 MDR tox | SW480 rereplic | KB-3-1 tox | MCF10A rereplic | HT1080NT lethal | HT1080 IDH1KD tx
Cc1cccc(N2CCN(C3C(=O)Nc4ccccc4-n4nnnc43)CC2)c1C (stereo not drawn) | ? | . | ? | . | ? | 10µM*
O=C(/C=C/c1ccccc1)NC(NC(=S)Nc1cccc(O)c1)C(Cl)(Cl)Cl (stereo not drawn) | ? | -15% | ? | ? | ? | ?
COc1cc(S(=O)(=O)NCCc2c(C)[nH]c3ccccc23)c(C)cc1C | ? | . | i | . | . | .
CCCCOc1ccc(S(=O)(=O)Nc2cccnc2)cc1 | 5.8µM* | -2% | 26µM* | -5% | ? | -16%
CCCCNS(=O)(=O)c1ccc(NC(=O)c2c(-c3ccccc3)noc2C)cc1 | i | . | i | . | . | .
COc1ccc(C2CC(c3ccc(Cl)cc3)=NN2c2ccc(S(N)(=O)=O)cc2)cc1 (stereo not drawn) | i | 0.82µM* | ? | ? | ? | ?
OC(COc1ccccc1)CN1CCN(Cc2ccc3c(c2)OCO3)CC1 (stereo not drawn) | i | -7% | i | 6% | 4% | 5%
Cc1ccc(Nc2ncnc3onc(C)c23)cc1Cl | i | . | i | . | . | .
CCOc1ccc(-n2c(SCC(=O)N3CCCCC3)nc3c([nH]c4ccccc43)c2=O)cc1 | i | . | i | . | . | .
CN(C)C(=O)CSc1nnc([C@H](Cc2c[nH]c3ccccc23)NC(=O)OC(C)(C)C)o1 | 13µM* | -6% | i | -5% | -3% | 10%
Cc1cc([N+](=O)[O-])nn1CCCC(=O)O | ? | -1% | i | -7% | 9% | 6%
C/C(=N\NC(=O)c1nnn(-c2nonc2N)c1-c1ccccc1)c1ccccc1O | i | 0.82µM* | ? | 15µM* | ? | 1.8µM*
O=C1NC(=S)SC1=Cc1ccccc1Cl | i | 10% | ? | 6.5µM* | ? | -16%
CCSc1nnc(-c2sc3nnc(-c4ccccc4)c(-c4ccccc4)c3c2N)o1 | i | ? | i | 3.3µM* | 27% | 16%
COc1cccc(C(=O)/C=C/Nc2cc(C)ccc2O)c1 | ? | 18µM* | i | 100% | -11% | ?
COc1ccccc1Nc1cc2cc(Br)ccc2c(=O)[nH]1 | ? | ? | 7.3µM* | 21µM* | -27% | ?
S=c1[nH]cc(Oc2ccc(Cl)cc2Cl)c(=S)[nH]1 | ? | ? | i | 16µM* | -10% | -13%
COc1ccc(C(=O)c2cnc3ccc(C)cc3c2S(=O)(=O)c2ccccc2)cc1 | ? | . | i | . | . | .
CC(=O)N(CCC(c1ccccc1)c1ccco1)Cc1cccs1 (stereo not drawn) | 21µM* | -5% | ? | 14% | -5% | ?
Cc1ccc(C)c(N2CCN(C(=O)c3cc4c(=O)n(Cc5cccs5)ccc4nc3C)CC2)c1 | ? | . | i | . | . | .
Cc1ccc(NC(=O)CCc2nc3cccnc3n2-c2ccccc2)cc1Cl | i | . | i | . | . | .
N#CC1=C(N)NC(=S)C(C(N)=O)C1c1ccc(Cl)cc1Cl (stereo not drawn) | ? | 16µM* | i | 15µM* | ? | ?
CSc1cccc(NC(=O)C(=O)NCc2ccccc2)c1 | i | -8% | i | -1% | -25% | -1%
COc1ccc(NC(=O)c2nc(S(C)(=O)=O)ncc2N(Cc2ccc(C)cc2)Cc2ccco2)cc1Cl | i | . | i | . | . | .

Assay outcomes: PubChem BioAssay, National Center for Advancing Translational Sciences (NCATS)
